The list is not random: actives were taken first. Their share in the collection is about 27%.
sEH act: activators of human soluble epoxide hydrolase; P34913; purified human sEH enzymatic activity, activator screen; activation, % at 2 µM; 0.04% of 91,000 active; in the data active = activation above about 37%
Target sequence (P34913 whole entry, looked up): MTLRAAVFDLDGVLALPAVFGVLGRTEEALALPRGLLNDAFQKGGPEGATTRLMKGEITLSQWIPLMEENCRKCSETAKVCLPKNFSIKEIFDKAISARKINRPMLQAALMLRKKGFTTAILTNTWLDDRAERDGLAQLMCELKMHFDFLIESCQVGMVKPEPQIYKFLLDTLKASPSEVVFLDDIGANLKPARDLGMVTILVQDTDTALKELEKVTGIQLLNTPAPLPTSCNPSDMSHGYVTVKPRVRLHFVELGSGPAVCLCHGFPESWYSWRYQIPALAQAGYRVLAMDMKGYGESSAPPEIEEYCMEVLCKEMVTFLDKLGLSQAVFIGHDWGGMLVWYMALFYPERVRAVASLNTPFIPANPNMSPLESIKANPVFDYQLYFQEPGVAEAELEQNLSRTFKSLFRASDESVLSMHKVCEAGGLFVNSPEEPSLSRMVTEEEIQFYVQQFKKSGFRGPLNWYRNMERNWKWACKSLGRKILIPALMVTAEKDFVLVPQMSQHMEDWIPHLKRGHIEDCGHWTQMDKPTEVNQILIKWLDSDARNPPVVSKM
CYP2C9 inh: blocks human cytochrome P450 2C9 | P11712 | CYP2C9 Supersomes, luciferin-H conversion, luminescence | inhibition, % at 5 µM | 20% of 96,000 active;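 active = blocking of liver enzyme CYP2C9 beyond about 50% at 5 µM, limit read from the data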
CYP2C9 activ: activators of human CYP2C9 | 1.4% of 96,000 active | recombinant CYP2C9, luciferin-H conversion, luminescence; active compounds read high; factor 1 = untreated enzyme, 0 = blocked | P11712 | activation factor at 5 µM;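 active = activation factor of 2 or more for CYP2C9 at a 5 µM dose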
CYP2C19 inhib: blocks human cytochrome P450 2C19; P33261; CYP2C19 Supersomes, luciferin-H EGE luminescence, 30 min; inhibition, % at 5 µM; 21% of 96,000 active; AID 778;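 active = CYP2C19 inhibition above a set limit at 5 µM in the primary screen, cut at about 50% in these data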
CYP2C19 act: activators of human cytochrome P450 2C19. P33261. recombinant CYP2C19, luciferin-H EGE luminescence; active compounds read high; 0 = fully inhibited enzyme, 1 = untreated enzyme. activation factor at 5 µM. 96,000 tested, under 10 active. AID 1025;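 active = activation factor of at least 2 at 5 µM in the primary screen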
sEH inh: soluble epoxide hydrolase (human) inhibition | P34913 | recombinant human sEH enzymatic activity assay | inhibition, % at 2 µM | 0.34% of 91,000 active; in the data active = inhibition above about 80%
Of the large screens only hits and unclear results are named; the others gave an inactive call.

Cc1ccccc1Cc1c(C)nc2c(C(=O)NCc3ccco3)cnn2c1C	CYP2C9 inh 86.6, CYP2C19 inhib 56.2
COc1cc([C@H]2[C@@H]3CCCC[C@]3(O)CCN2CC(=O)Nc2ccc(C)cc2)ccc1O	CYP2C9 inh 74.1, CYP2C19 inhib 63.2
CCOC(=O)N1CCN(C(=O)c2c(O)c3cccc4c3n(c2=O)CC4)CC1	none
C=CCn1c2ccccc2c2nnc(SCCCn3c(=O)[nH]c4ccccc43)nc21	CYP2C9 inh 76, CYP2C19 inhib 75
CC(C)=CC(=O)OCC(=O)Nc1ccc(F)cc1Cl	CYP2C19 inhib 63
c1ccc(C(Cc2nc(-c3ccncc3)no2)c2ccccc2)cc1	CYP2C9 inh 90, CYP2C19 inhib 98
C=CCn1c(N)c(C(=O)OCC)sc1=S	none
O=C(CSc1nc2c(c(=O)n1-c1ccccc1)SCC2)N1CCN(c2ccccc2)CC1	CYP2C9 inh 63, CYP2C19 inhib 82 (no result: sEH act, sEH inh)
CCOc1ccc(C=O)cc1CN1CCCCC1	none
Cc1ccc(C)c(S(=O)(=O)N2CCN(CC(=O)Nc3cc(C)on3)CC2)c1	CYP2C9 activ 2.3
COc1ccc(NC(=O)CC(=O)Nc2ccc(OC)cc2OC)c(OC)c1	none
COc1ccc(NC(=O)C=C(C)C)cc1Cl	CYP2C19 inhib 58
CCC(OC(=O)c1cc2sccc2n1C)C(=O)NCC1CCCO1 (configuration not stated)	none
CCN(CC)c1ccc(NC(=O)OC)cc1	CYP2C9 inh 62.6
COC(=O)Cc1cc(=O)[nH]c(/N=C(\N)Nc2ccccc2)n1	none
Cc1ccc(-c2onc3ccc(C4(C)OCCO4)cc23)cc1	CYP2C9 inh 53.9, CYP2C19 inhib 59.9
O=C(NNC(=O)c1ccc(O)cc1O)c1ccc(Cl)cc1	CYP2C9 activ 2
CC(C)[C@H](NC(=O)NCCc1ccc(F)cc1)C(=O)O	none
CCCOc1ccc(Cc2nn[nH]n2)cc1	CYP2C19 inhib 50.9 (no result: sEH act, sEH inh)
COc1cccc(C(=O)CSc2nnc(CNS(=O)(=O)c3ccc(C)cc3)n2C)c1	none
COc1ccccc1NS(=O)(=O)c1ccc(OC)c(OC)c1	CYP2C9 activ 2.6, CYP2C19 inhib 99.0
O=c1ccc(/C=C/c2ccccc2)nn1Cc1ccccc1Cl	CYP2C9 inh 52
Cn1nc(C(F)(F)F)c2cc(NC(=O)OCc3ccc(F)cc3)sc21	CYP2C9 activ 2.5, CYP2C19 inhib 52.3
Cc1cc(N/C=C2\CCCCC2=O)no1	none
COc1ccc(C(=O)NCCn2ccc3ccccc32)cc1OC	none (no result: sEH act, sEH inh)
CCn1ccnc1C(O)c1cccc(OC)c1OC (configuration not stated)	none
Cc1cc(NC(=O)CSc2nc3ccccc3[nH]2)no1	none
Cc1ccc(C(=O)c2nocc2C(=O)c2cccs2)cc1	CYP2C9 inh 69.3, CYP2C19 inhib 61.6
CCCCNCC(=O)Nc1sc(C)c(C)c1C(=O)OCC	none (no result: CYP2C9 inh, CYP2C9 activ, CYP2C19 inhib, CYP2C19 act)
Cc1cc(Nc2ccccc2)n(CCO)n1	none
Cc1ccc2nc(SCC(=O)Nc3ccc4c(c3)OCCO4)[nH]c2c1	CYP2C9 inh 83
CCOC(=O)C1=C(C)N(C)C(=O)NC1c1ccccc1OC (configuration not stated)	none
Cc1cccc2cc3c(NC(=O)C(C)C)nn(C)c3nc12	none
CCC(=O)c1cn(CC(=O)NCC2CCCO2)c2ccccc12 (configuration not stated)	none (no result: sEH act, sEH inh)
O=C(COC(=O)c1cccnc1)Nc1ccc(F)cc1	CYP2C19 inhib 84.4
COc1ccccc1N1CCN(/N=C\c2ccc(C)o2)CC1	none
CC1CCC(NC(=O)c2ccc3nc[nH]c3c2)CC1 (configuration not stated)	none
O=C(NC1CCCCC1)NC1CC2CCCC(C1)N2C1CCCC1 (configuration not stated)	none (no result: CYP2C9 inh, CYP2C9 activ, CYP2C19 inhib, CYP2C19 act)
COc1ccc(Cn2nnc3c(=O)[nH]c(C(=O)NCCc4ccc(F)cc4)nc32)cc1OC	CYP2C9 inh 74 (no result: sEH act, sEH inh)
COc1ccc(-c2nnn(CC(=O)N(CC(=O)NCCC(C)C)c3ccccc3)n2)cc1OC	none
Cn1cc(C(=O)c2ccc(Cl)cc2Cl)cc1C(=O)N/N=C(\N)COc1cccc(C(F)(F)F)c1	CYP2C9 inh 62, CYP2C19 inhib 64
O=C(CC1C(=O)NCCN1C(=O)Nc1ccccc1)Nc1ccc2c(c1)OCCO2 (configuration not stated)	none
C=CCc1cccc(/C=N/n2cnnc2)c1O	CYP2C19 inhib 66 (no result: sEH act, sEH inh)
NC(=O)c1ccc(OCC(F)(F)C(F)(F)C(F)(F)C(F)(F)C(F)(F)C(F)F)cc1	CYP2C19 inhib 55.2
COc1ccc(C(=O)O/N=C(\C)c2ccccc2)cc1	CYP2C9 inh 88, CYP2C19 inhib 52
CCC(=O)c1cc(F)c(N2CCN(C(=O)Cc3ccccc3)CC2)cc1C	CYP2C9 inh 84, CYP2C19 inhib 85
O=C(Cn1c(=O)n(Cc2ccccc2)c(=O)c2ccccc21)NCc1ccco1	CYP2C19 inhib 51.9
O=C(Cc1ccc(F)cc1)Nc1c2c(nn1-c1cccc(Cl)c1)CS(=O)C2 (configuration not stated)	CYP2C19 inhib 100.4
Cc1[nH]nc(-c2ccc(O)cc2O)c1Oc1ccccc1	CYP2C9 inh 98.9, CYP2C19 inhib 100.4 (no result: sEH act, sEH inh)
CN(C)c1ccc(NC(=O)CN2CCN(S(=O)(=O)c3cc(Cl)ccc3Cl)CC2)cc1	none
O=C(N/N=C1\CCCc2ccccc21)c1ccccc1[N+](=O)[O-]	none (no result: CYP2C9 inh, CYP2C9 activ, CYP2C19 inhib, CYP2C19 act)
CCc1ccc(NC(=O)c2cccnc2)cc1	none
Cn1cccc1Cc1nnc(SCC(=O)Nc2ccc(F)cc2)n1CCc1ccccc1	none (no result: sEH act, sEH inh)
CCOC(=O)c1c(CN2CCOCC2)n(-c2ccccc2)c2cc(Br)c(O)cc12	CYP2C9 inh 64, CYP2C19 inhib 57
Cn1c(C(N)=O)cnc1Sc1ncc(C(F)(F)F)cc1Cl	none
COc1cc(CNc2ccccc2SC)ccc1O	CYP2C19 inhib 86.8
O=C(C(Cc1ccccc1)N1C(=O)c2ccccc2C1=O)N1CCc2ccccc21 (configuration not stated)	none (no result: CYP2C9 inh, CYP2C9 activ, CYP2C19 inhib, CYP2C19 act)
O=S(=O)(c1ccc(N2CCN(c3ccc(F)cc3)CC2)cc1)N1CCCC1	none
Cc1cc(NS(=O)(=O)c2ccc(Br)s2)no1	none (no result: CYP2C9 inh, CYP2C9 activ, CYP2C19 inhib, CYP2C19 act)
CCOC(=O)c1cnc(Nc2nc3ccccc3o2)nc1C	CYP2C9 inh 58.1, CYP2C19 inhib 88.1
O=C(Nc1cc2c(cc1Br)OCCO2)c1cccs1	CYP2C19 inhib 57
CCOC(=O)c1cnn(-c2nc(-c3ccccc3F)cs2)c1C(F)(F)F	none
CC(=O)C1=C(C)NC(C)=C(C(C)=O)C1c1cccs1	CYP2C9 inh 61.6, CYP2C19 inhib 93.7
COCC(=O)N(Cc1nc2ccccc2c(=O)[nH]1)Cc1cccs1	CYP2C9 inh 52.2
CCOc1ccc(NC(=O)CN(C)CC(=O)Nc2ccccc2C#N)cc1OCC	none
CC(C)=CC(=O)OCC(=O)Nc1nc(C)c(Cl)cc1Cl	CYP2C19 inhib 83 (no result: sEH act, sEH inh)
